Tau ThT inhib: tau fibrillization inhibition (ThT binding) | Potency, µM (doses to about 57.4 µM), actives largely listed as inhibitors | recombinant tau K18 P301L, heparin-induced fibrillization, ThT fluorescence | actives 2.1% (n = 270,000); also: nearly all actives have a fitted effect of over 55% in size
Target sequence (P10636 561-689 P618L limits assumed): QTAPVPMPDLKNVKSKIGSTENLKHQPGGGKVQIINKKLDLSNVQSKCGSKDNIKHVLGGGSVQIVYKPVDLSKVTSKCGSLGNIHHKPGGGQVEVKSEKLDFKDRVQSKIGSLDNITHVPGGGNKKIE
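Heparin-induced fibrillization of the P301L-mutant K18 repeat-domain fragment of human tau was followed by ThT binding in quantitative high-throughput format.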
Coupling enz: coupling enzyme interference in Giardia aldolase counter-screen | activity change, negative = inhibition, % at 58.2 µM, hits read low | coupling enzyme system counterscreen, AmpLite Red fluorescence | actives 0.67% (n = 290,000) | AID 2472; in the data active = activity change below about -30%
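Compounds tested against the coupling enzymes alone at 57.5 uM final; readout was AmpLite Red fluorescence (525/598 nm) after 20 min at RT.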
Tau fluor cs: counter-screen for tau fibril formation inhibitors; actives 0.93% (n = 280,000); tau K18 P301L Alexa594 fluorescence, heparin fibrillization; Potency, µM (series often up to 57.7 µM); also: nearly all actives have a fitted effect of over 55% in size
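Human tau K18 P301L (15 uM unlabeled, 0.24 uM Alexa 594-labeled) in 100 mM sodium acetate pH 7 with 20 uM heparin, 6 hr at 37 C. ThT 30 uM added, 1 hr ambient; Alexa 594 FP and total fluorescence read at 555/632 nm.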
Sfp PPTase inh: Sfp phosphopantetheinyl transferase inhibition; Q9F4F7; actives 3.5% (n = 310,000); Biochemical Sfp PPTase activity, qHTS; Potency, µM, most hits filed as inhibitors;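 also: the enzyme is Sfp with the accession as filed and its product quenches rhodamine fluorescence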
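Fluorescence-quenching assay with 15 nM Sfp, 5 uM rhodamine-CoA and 12.5 uM BHQ-2-labelled ybbR peptide in pH 7.6 Hepes/MgCl2 buffer. Enzyme was pre-incubated with compound for 15 min at room temperature. Rate was taken from the 30-min fluorescence change (525/598 nm).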
Tau FP inhib: blocks human tau fibril formation measured by polarization; actives 0.39% (n = 280,000); P10636; K18 P301L tau heparin fibrillization, Alexa594 FP, 6 h; AID 1468; Potency, µM (series often up to 57.7 µM), actives largely listed as inhibitors; also: nearly all actives have a fitted effect of over 55% in size
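Human tau K18 […] P301L fragment, 15 uM unlabeled plus 0.24 uM Alexa 594-labeled tau (final), with compound and 20 uM heparin in 100 mM sodium acetate pH 7; 6 hr at 37 C, then Alexa 594 FP read.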
A number is an active result; - = inactive; ? = inconclusive; . = not tested or not shown; [ ] = dose if it differs, or a comment. Shown are actives, neighbours in structure and some others; about 5.2% of the full set was active somewhere. Unless noted, calls follow the shape of the dose curve; as a rule, active = well fitted curve in the direction sought with a large enough effect; inconclusive = small, poorly fitted or top-dose-only effect, or another doubt; inactive = no such curve, though single readings can be large; an effect the other way counts as inactive or inconclusive.

SMILES	Tau ThT inhib	Coupling enz	Tau fluor cs	Sfp PPTase inh	Tau FP inhib
S=c1nc(-c2cccc(Cl)c2)[nH][nH]1	-	-	-	?	-
N#Cc1ccc(CN2CCCC3(CCN(C(=O)c4cnccn4)CC3)C2)cc1	.	-	.	-	.
CCC/C=N/Nc1nc2ccccc2s1	?	-	?	-	-
Cc1ccc(C(=O)C2=C(O)C(=O)N(Cc3ccco3)C2c2cccc(Br)c2)o1 (centres undefined)	.	-	.	56µM	.
CCC(C(=O)O)N1C(=O)/C(=C/c2cccn2C)SC1=S (centres undefined)	13µM	-	-	-	-
CC1(C)OC(C(O)(c2cccc3c2oc2ccccc23)c2cccc3c2oc2ccccc23)C(C(O)(c2cccc3c2oc2ccccc23)c2cccc3c2oc2ccccc23)O1 (centres undefined)	-[11.5 µM]	-	-[11.6 µM]	-	-[11.6 µM]
CC(C)(C)N=C1SCC(C)(/C=N/O)S1 (centres undefined)	25µM	-	-	-	?
Cn1nnc2c(N3CCN(c4cccc(Cl)c4)CC3)ncnc21	?	.	-	.	-
C#CCOCCOCCOCCNc1nc(N2CCN(C(=O)[C@H]([C@@H](C)CC)n3cc([C@@H](N)CO)nn3)CC2)nc(N2CCN(C(=O)[C@H](Cc3cc4ccccc4[nH]3)n3cc([C@@H](N)C(C)CC)nn3)CC2)n1 (some centres undefined)	?	-	-	50.1µM	-
COc1ccc(C(=O)N2CCC[C@@]3(CCN(Cc4ccccc4OC)C3)C2)cc1	.	-	.	-	.
Cc1occc1C(=O)N/N=C/c1ccccn1	-	-	-	63µM	-
CSc1ccc(C2c3c(oc4cc(C)cc(C)c4c3=O)C(=O)N2CCO)cc1 (centres undefined)	-	.	-	.	-
O=[N+]([O-])c1ccccc1-c1ccc(C(=S)N2CCCC2)o1	16µM	-43	?	7.9µM	?
c1ccc(Nc2cc(-c3ccoc3)ncn2)cc1	.	-	.	32µM	.
c1ccc(-c2nc3ccccc3[nH]2)cc1	.	-	.	-	.
O=C(CCSc1ccccn1)c1ccccc1	?	-	-	79µM	?
Clc1ccc(OCCCNCc2ccccc2)c2ccccc12	.	-	.	56µM	.
COc1ccc(CSc2nc(C)cc(=O)[nH]2)cc1Br	?	-	-	-	-
C=CCn1c(O)c(N=O)c2ccccc21	-	-	-	-	-
O=C(/C=C/c1ccco1)NCc1ccco1	?	-	-	-	?
COc1ccc(C2/C=C\CN(Cc3ccccc3)C(C)C(=O)N2Cc2ccc(F)cc2)cc1 (centres undefined)	.	-	.	-	.
Cc1ccc(NC(=S)Nc2cccnc2)c(S(=O)(=O)N2CCCCC2)c1	-	-	?	-	31.6µM
Cc1[nH]c2ccccc2c1C(=O)CSC(=S)N(C)C1CCCCC1	-	-	?	-	25µM
S=c1nc(-c2cc(Cl)ccc2Cl)[nH][nH]1	-	-	-	50µM	-
O=C1C2C3C=CC(C3)C2C(=O)N1c1ccc2c(c1)OCO2 (centres undefined)	31.6µM	-	?	-	?
SMILES	Tau ThT inhib	Coupling enz	Tau fluor cs	Sfp PPTase inh	Tau FP inhib
CCc1nnc(N/N=C/c2ccc(N3CCC(C)CC3)c([N+](=O)[O-])c2)n1N	13µM	-	?	71µM	-
COc1ccc(CCNC(=O)c2ccc3c(c2)CCN3S(=O)(=O)c2ccc(C)cc2)cc1	-	.	?	.	-
COC1OC(CO)C(OC2OC(C(=O)O)C(OC3OC(COS(=O)(=O)O)C(OC4OC(C(=O)O)C(OC5OC(CO)C(OC6OC(C(=O)O)C(OC7OC(COS(=O)(=O)O)C(OC8OC(C(=O)O)=C[C@H](O)C8OS(=O)(=O)O)C(O)C7NC(C)=O)[C@@H](O)C6O)C(O)C5NC(C)=O)[C@@H](O)C4O)C(O)C3NC(C)=O)[C@@H](O)C2O)C(O)C1NC(C)=O (some centres undefined)	-	-	-	-	-
CCOC(=O)C1CCCN(C(=O)c2ccc3c(c2)N(Cc2ccc(Cl)cc2)C(=O)c2ccccc2S3=O)C1 (centres undefined)	-	.	-	.	-
CN1/C(=C\C=C2/SC(=S)N(CC(=O)O)C2=O)C(C)(C)c2ccccc21	4µM	-	?	22µM	-
Cc1cccc(NC(=O)CSc2nc3c([nH]c4ccccc43)c(=O)n2-c2ccc(F)cc2)c1C	-	.	-	.	-
O=c1cc(-c2ccc(O)cc2)oc2cc(OC3OC(CO)C(O)C(O)C3O)c(C3OC(CO)C(O)C(O)C3O)c(O)c12 (centres undefined)	.	-	.	-	.
CC1C/C(=C/c2ccncc2)C(=O)/C(=C/c2ccncc2)C1 (centres undefined)	8.91µM	-	-	?	?
Cc1ccc(NC(=O)NCCOCCn2c(=O)oc3ccccc32)cc1C	-	.	-	.	-
Cc1sc(N)c(C(=O)c2cccc(C(F)(F)F)c2)c1C	?	-	-	79µM	-
